{
  "source": "PubChem BioAssay (NCI)",
  "note": "The panel holds about 79,000 compounds, 15% with a hit somewhere; the sample as a whole holds those more often. The source made the active and inactive calls. Rule as the data show it: active = growth inhibition above about 70%; inactive = the rest.",
  "data": [
    {"assay": "NCI Yeast Anticancer Drug Screen. Data for the rad18 strain (AID 177)", "details": "S. cerevisiae rad18 mutant growth inhibition; at 100.0 µM; stronger effect = higher value", "procedure,_shortened": "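Inhibition values reflect reduced yeast growth compared with vehicle-treated controls, using a strain engineered with a DNA damage repair defect.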", "values": [
      {"smiles": "COc1ccc(/C=C2\\CCc3ccccc3C2=O)cc1OC", "growth inhibition": "88% (active)"},
      {"smiles": "O=Cc1ccccc1B(O)O", "growth inhibition": "99% (active)"},
      {"smiles": "CC(=O)CC[N+](C)(C)C", "growth inhibition": "-10% (inactive)"},
      {"smiles": "O=C(O)[C@H]1[C@@H](C2CCCCC2)O[C@@H](C2CCCCC2)O[C@H]1C(F)(F)F", "growth inhibition": "-2% (inactive)"},
      {"smiles": "CN(NC(=O)/C(=C/C=C/c1ccccc1)NC(=O)c1ccccc1)C1=C(Cl)C(=O)[N+](c2ccccc2)=CC1", "growth inhibition": "87% (active)"},
      {"smiles": "CCCCOc1ccc(Nc2c3ccccc3nc3ccccc23)cc1", "growth inhibition": "75% (active)"},
      {"smiles": "N#C/C(=C1C=C/C(=N\\O)C(Cl)=C\\1)c1ccccc1", "growth inhibition": "13% (inactive)"},
      {"smiles": "COc1ccc(C(=O)OCCc2ccccc2)cc1", "growth inhibition": "8% (inactive)"},
      {"smiles": "Cc1c2ccncc2c(C)c2c1oc1ccccc12", "growth inhibition": "98% (active)"},
      {"smiles": "CCCC#CCOC(=O)c1cc([N+](=O)[O-])cc([N+](=O)[O-])c1", "growth inhibition": "99% (active)"},
      {"smiles": "Nc1nc(Nc2ccccc2)nc(Nc2ccccc2)n1", "growth inhibition": "96% (active)"},
      {"smiles": "COc1ccc(/C=C2\\S/C(=N/Nc3nc(-c4ccccc4)cs3)NC2=O)cc1OC", "growth inhibition": "90% (active)"},
      {"smiles": "CC(O)CN1C(=O)c2cccc3cc([N+](=O)[O-])cc(c23)C1=O", "note": "(centres undefined)", "growth inhibition": "88% (active)"},
      {"smiles": "COC1=C(N=[N+]=[N-])C(=O)c2ncccc2C1=O", "growth inhibition": "96% (active)"},
      {"smiles": "CCN(CC)c1ccc(N=Nc2cc(S(=O)(=O)O)ccc2O)c(O)c1", "growth inhibition": "7% (inactive)"},
      {"smiles": "CN(C)CCNC(=O)c1cccc2nc3c(ccc4ccccc43)nc12", "growth inhibition": "99% (active)"},
      {"smiles": "O=S(=O)(CCC[C@H]1[C@@H](CCOCc2ccccc2)C2CCCN1O2)c1ccccc1", "note": "(some centres undefined)", "growth inhibition": "19% (inactive)"},
      {"smiles": "CCC(C)/C(C)=N/NC(N)=O", "note": "(centres undefined)", "growth inhibition": "5% (inactive)"},
      {"smiles": "Nc1c([N+](=O)[O-])cc2c3c(cccc13)CC2", "growth inhibition": "86% (active)"},
      {"smiles": "CC1=Cc2ccc(C)cc2C(=O)C1=O", "growth inhibition": "98% (active)"},
      {"smiles": "C=Cc1c(C)c(O)cc2c1-c1ccc(O)c(C)c1CC2", "growth inhibition": "99% (active)"},
      {"smiles": "C[n+]1c(-c2ccc(NC(=O)c3ccc(C(=O)Nc4ccc(-c5cn6ccccc6[n+]5C)cc4)cc3)cc2)cn2ccccc21", "growth inhibition": "92% (active)"},
      {"smiles": "CNC(=O)OCc1c(COC(=O)NC)c(C)n(-c2ccc(Cl)c(Cl)c2)c1C", "growth inhibition": "98% (active)"},
      {"smiles": "C[Si](C)(C)Cc1ccccc1C(=O)O", "growth inhibition": "97% (active)"}
    ]}
  ]
}
